The whole screen tested about 3,000 compounds, of which about 1,800 (60%) were called active. The set was probably picked from earlier hits. Only a sample is shown. Unmarked numbers belong to inactive results.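 How the source made its calls: active means activation at or above a set limit, or at least 3 SD above the negative control mean; inactive means the rest.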
target: Nuclear receptor subfamily 1 group D member 1 (Homo sapiens) (UniProt P20393); assay: modulators of Rev-erb alpha DNA binding, confirmation, biochemical, FITC-DNA, fluorescence polarization, single point (AID 1259319); details: 90 min, at 25 µM, active compounds read high;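 further: 0% = 35 nM protein with DMSO and 100% = 750 nM protein high control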
Sequence (P20393 whole entry, looked up): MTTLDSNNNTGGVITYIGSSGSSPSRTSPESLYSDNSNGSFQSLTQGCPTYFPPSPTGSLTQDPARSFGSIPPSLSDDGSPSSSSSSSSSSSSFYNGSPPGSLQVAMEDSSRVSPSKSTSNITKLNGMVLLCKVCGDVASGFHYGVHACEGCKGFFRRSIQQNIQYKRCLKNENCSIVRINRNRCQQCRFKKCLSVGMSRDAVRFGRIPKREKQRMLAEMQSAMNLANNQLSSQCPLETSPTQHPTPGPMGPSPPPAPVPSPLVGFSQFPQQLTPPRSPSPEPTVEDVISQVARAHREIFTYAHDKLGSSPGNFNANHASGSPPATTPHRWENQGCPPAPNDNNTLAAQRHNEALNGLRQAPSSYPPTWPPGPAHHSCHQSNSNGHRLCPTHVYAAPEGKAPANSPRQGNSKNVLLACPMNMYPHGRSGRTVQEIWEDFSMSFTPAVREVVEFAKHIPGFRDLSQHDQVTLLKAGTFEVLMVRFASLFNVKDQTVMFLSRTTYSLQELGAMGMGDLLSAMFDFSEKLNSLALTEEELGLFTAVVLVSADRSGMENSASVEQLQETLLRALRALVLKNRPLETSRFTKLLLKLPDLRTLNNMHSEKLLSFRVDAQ

| SMILES | activation |
| --- | --- |
| CCOC(=O)c1ccc(NC(=S)N2CCN(c3ccccn3)CC2)cc1 | 12.8% |
| C=CCn1c(=NC(=O)c2ccc(S(=O)(=O)N3CCCC3)cc2)sc2cc(NC(C)=O)ccc21 | 34.3% (active) |
| O=C(COC(=O)c1ccccc1SCC(=O)NC1CCCCC1)NC1CCCCC1 | 86.9% (active) |
| c1ccc2c(-c3nn4nnnc4c4ccccc34)cccc2c1 | 29.3% (active) |
| CCC(C)C1(C2CCCC2)NC(=O)NC1=O (stereo not drawn) | -1.67% |
| O=C1Cc2ccccc2Sc2ccc(Cl)cc21 | 23.2% (active) |
| Cc1cccc(N(CC(=O)Nc2ccc(-c3nc4ccc(C)cc4s3)cc2)S(C)(=O)=O)c1 | 22.1% (active) |
| CCOc1cccc(NC(=O)Cn2nc(-c3ccc4c(c3)OCCO4)ccc2=O)c1 | 15.3% |
| CCCCCCSc1ccc(-c2nc3ccc(Cl)cn3c2NCc2ccccc2)cc1 | 12.7% |
| COc1ccc(-c2c(C)cc3oc(=O)cc(-c4ccccc4)c3c2C)cc1C=O | 8.9% |
| CN1/C(=c2/s/c(=C3/C(=O)N(c4ccccc4)NC3=Nc3ccccc3)n(C)c2=O)C(C)(C)c2ccccc21 | 29.8% (active) |
| Cc1cc(NC(=O)CSc2nc(C(C)C)nc3sc4c(c23)CCC(C)C4)no1 (stereo not drawn) | 30.8% (active) |
| CC(C)OCCCNC(=O)CN1C(=O)/C(=C/c2ccccc2F)Oc2ccccc21 | -0.363% |
| CS(=O)(=O)c1ccc2nc(NC(=O)c3ccc(N4CCCC4=O)cc3)sc2c1 | 18.3% (active) |
| CCCNC(=O)Nc1ccc2c(c1)C(=O)N(C)[C@H]1CC[C@H](CC(=O)NCC3CCCCC3)O[C@@H]1CO2 | 63.1% (active) |
| C=CCNC(=O)CC12CC3CC(C1)CC(CC(=O)NCC=C)(C3)C2 | -0.299% |
| Fc1ccc(CNc2nc3ccccc3n3nnnc23)cc1 | 27% (active) |
| O=C1CCCC2=C1C(c1ccccc1)n1c(s/c(=C/c3cccc(F)c3)c1=O)=N2 (stereo not drawn) | 30% (active) |
| COc1ccc(C(=O)Nc2cccc(NC(=O)c3ccc(OC)cc3OC)n2)c(OC)c1 | 4.36% |
| Cc1nc2nc(SCC(=O)c3ccccc3)[nH]c2cc1Br | 45% (active) |

| SMILES | activation |
| --- | --- |
| COc1cc(Cl)c(C)cc1NC(=O)COC(=O)c1cc(SC)ccc1Cl | 23.3% (active) |
| COc1ccccc1N1CCN(CC(=O)Nc2ccnn2C2CCCC2)CC1 | -5.83% |
| CCc1ccccc1NC(=O)c1cc(-c2ccc3c(c2)OCO3)on1 | 10.4% |
| CN1C(=O)c2cccc3c(N)ccc(c23)C1=O | 225% (active) |
| CCOC(=O)c1sc(NC(=O)CCN2CCOCC2)c(C(=O)OCC)c1C | 5.98% |
| Cc1ccc(S(=O)(=O)c2c[nH]c3ccc(Cl)cc3c2=O)cc1 | 137% (active) |
| COc1ccc(S(=O)(=O)N2CCOCC2)cc1C(=O)Nc1nc2ccccc2s1 | 20.7% (active) |
| CC1(C)Cc2nc3sc4c(SCC(=O)NC(c5ccccc5)c5ccccc5)ncnc4c3cc2CO1 | 138% (active) |
| Cc1cc(/C=C(/C#N)C(=O)Nc2ccc(Cl)cc2)c(C)n1-c1cccnc1 | 53.9% (active) |
| O=c1cc(N2CCCCC2)c(-c2ccccc2)nn1Cc1cccc(F)c1 | 8.56% |
| COc1nc(-c2ccc(Cl)cc2)ccc1-c1noc(-c2cccs2)n1 | 46.9% (active) |
| Cc1cc(C(C)(C)C)n2nc(C)c(-c3ccccc3)c2n1 | 4.3% |
| CCOc1ccc(-c2nnc3ccc(SC)nn23)cc1 | 26% (active) |
| Cc1nc2cc(NC(=O)CSc3nc4c(C)cccc4cc3C#N)ccc2s1 | 85.3% (active) |
| COc1ccc2sc(-c3ccc(S(C)(=O)=O)cc3)c(-c3ccc(C(N)=O)cc3)c2c1 | 5.94% |
| Cc1nn(C)cc1N1C(=O)c2cccc3c(N)ccc(c23)C1=O | 181% (active) |
| CSc1ccc(-c2c(C#N)c(N)nc3c2c(C)nn3-c2ccccc2)cc1 | 7.01% |
| CCOc1cccc(C(=O)Nc2nnc(-c3cccs3)s2)c1 | -1.11% |
| COc1ccc(-n2nc3c(N4CCC(C(=O)NCc5ccccc5)CC4)nnc(C)c3c2C)cc1 | 32.9% (active) |
| COc1ccc(C2=NN(C(=O)CSc3nc(=O)n4ccc(C)cc4n3)C(c3ccc(C)cc3)C2)cc1 (stereo not drawn) | 4.15% |

| SMILES | activation |
| --- | --- |
| COc1ccc(CC(=O)Nc2ccc(-c3nnc(-c4ccc(C)cc4)o3)cc2)cc1 | -0.593% |
| N#Cc1c(N)nc2c3c(sc(=N)c2c1N)NC(=O)CC3c1ccccc1Cl (stereo not drawn) | 35% (active) |
| CN1/C(=C\C=C2\N=C(c3ccc(F)cc3)OC2=O)C(C)(C)c2ccccc21 | 5.84% |
| COc1cc(OC)cc(-c2c(C#Cc3ccsc3)c3cc(-c4ccc(SC)cc4)ccc3n2C)c1 | 32.1% (active) |
| CCOc1ccc(NC(=O)CSc2ncnc3c2sc2ccccc23)cc1 | 107% (active) |
| COc1ccc(S(=O)(=O)N2CCN(c3ncnc4c(-c5ccccc5)nsc34)CC2)cc1 | 8.1% |
| COc1ccc(CCNc2nc3ccc(C)cc3n3cnnc23)cc1OC | 2.71% |
| COC(=O)Cn1c(=NC(=O)c2cc(OC)c(OC)c(OC)c2)sc2cc(OC)ccc21 | 14.3% |
| Cc1ccc(-n2c(SCC(=O)NCCC3=CCCCC3)nc3n[nH]c(C)c3c2=N)cc1Cl | 14.5% |
| C=C(C)C1CC=C(C)/C(=N\NC(=O)CNc2ccccc2OC)C1 (stereo not drawn) | 6.76% |
| O=C(COC(=O)c1cccc(Br)c1)Nc1cccc2c1C(=O)c1ccccc1C2=O | 18.5% (active) |
| CCC(C(=O)NC1CCCC1)N(C(=O)c1snc(C(N)=O)c1N)c1ccc2c(c1)OCCO2 (stereo not drawn) | 20.2% (active) |
| CCN1/C(=C\c2ccc3ccccc3[n+]2CC)Sc2cc(C)ccc21 | 67.5% (active) |
| O=S(=O)(c1ccc(Br)cc1)c1nc(-c2ccccc2)oc1NCc1cccnc1 | 5.25% |
| Cc1cc(Br)ccc1NC(=O)c1sc2ncn(CC(=O)N3CCN(c4ccccn4)CC3)c(=O)c2c1C | 37.6% (active) |
| COc1ccc(-c2nnc(SCC(=O)c3ccc4c(c3)OCCO4)o2)cc1 | 28.7% (active) |
| C=CCn1c(=NC(=O)c2cccs2)sc2cc(NC(C)=O)ccc21 | 33.8% (active) |
| O=C(COc1ncnc2c(Cl)cc(Cl)cc12)N1CCN(S(=O)(=O)c2ccccc2)CC1 | 14.4% |
